# A number with no mark means an inactive call.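 Rule for the calls: active = combined score above 50, rising as EC50 falls below 10 µM and growth at top dose drops; inactive = the rest.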 Peptide text beside a SMILES is read from it. * marks the point of attachment. Cbz = O=C(OCc1ccccc1)*
# Test system: YE4008
# Test: growth inhibition of S. cerevisiae strain panel, profiling panel, 26S proteasome disassembly project, secondary panel, OD600 (AID 2125)
# Conditions: growth OD600, 6-8 h, at 100 µM, stronger effect = lower value
row,SMILES,percent response (growth) [%]
1,CC(C)C[C@@H](C=O)NC(=O)[C@H](CC(C)C)NC(=O)[C@H](CC(C)C)NC(=O)OCc1ccccc1 (Cbz-Leu-Leu-Leu-aldehyde),88.2
2,CC(=O)N1C(=O)C(=C2C=C(C)OC(C)=C2)c2ccccc21,56.6

# Reference: PubChem BioAssay AID2125 (NMMLSC, 2009)
